# Compound activity from PubChem BioAssay.
# Rows were chosen to be rich in hits. Some 1.3% of all compounds tested hit in one or more screens of this group.
# GLD-1 TGE inh – GLD-1-TGE RNA interaction inhibition (C. elegans). purified GLD-1 + fluorescein TGE RNA, fluorescence polarization. inhibition, % at 5.96 µM. actives 0.44% (n = 320,000);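 active means percent inhibition above a per-plate cutoff, the plate mean of test compounds plus 3 SD, cut at about 30% in these data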;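 further: 0% = DMSO wells with GLD-1 and probe and 100% = wells lacking GLD-1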
# Target sequence (Q17339 whole entry, looked up): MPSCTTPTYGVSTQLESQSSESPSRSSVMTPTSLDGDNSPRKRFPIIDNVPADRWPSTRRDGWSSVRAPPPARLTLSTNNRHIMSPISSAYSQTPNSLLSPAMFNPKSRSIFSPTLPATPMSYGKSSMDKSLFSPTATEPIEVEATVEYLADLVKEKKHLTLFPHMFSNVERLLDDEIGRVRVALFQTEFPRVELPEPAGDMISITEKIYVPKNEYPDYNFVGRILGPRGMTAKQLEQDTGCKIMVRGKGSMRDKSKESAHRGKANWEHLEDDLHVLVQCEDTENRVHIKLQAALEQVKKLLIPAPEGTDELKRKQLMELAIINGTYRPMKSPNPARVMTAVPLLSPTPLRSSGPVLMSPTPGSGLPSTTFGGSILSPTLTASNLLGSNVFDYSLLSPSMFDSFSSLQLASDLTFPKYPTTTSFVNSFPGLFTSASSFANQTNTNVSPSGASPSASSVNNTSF
# MEX-5 binding – C. elegans MEX-5 TCR-2 RNA binding activity; Q9XUB2; MEX-5/FITC-TCR2 RNA binding, fluorescence polarization; active compounds read low; activity score (negative = inhibition of binding), % at 10 µM; actives 0.38% (n = 300,000); AID 1832;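 active means inhibition past about -25% in most replicates, and total fluorescence under double the plate's negative control median, limit read from the data; inconclusive means replicates evenly split on the limit, or fluorescence at least double controls; inactive means too little inhibition in most replicates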;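 further: 0% = DMSO and -100% = 5 µM competing unlabeled TCR2 RNA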
# Bcl-xL primary – Bcl-xL (human) inhibition | Q07817 | GST-Bcl-xL / FITC-Bim BH3 peptide fluorescence polarization | inhibition, % at 10.9 µM | actives 0.7% (n = 320,000) | AID 2129;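 active means inhibition above the mean of all tested compounds plus 3 SD, cutoff set per campaign, cut at about 30% in these data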;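 further: 0% = DMSO wells and 100% = unlabeled Bim-BH3 peptide competitor; inhibitors lower millipolarization by displacing the labeled peptide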
# MCL1 BIM primary – inhibitors of human MCL1 binding to BIM-BH3 peptide | GST-MCL1 / FITC-Bim-BH3 fluorescence polarization | inhibition, % at 10.9 µM | AID 2057 | Q07820 | actives 0.68% (n = 320,000);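 active means inhibition above the mean inhibition of all tested compounds plus 3 SD, set per campaign, cut at about 40% in these data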;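 further: 0% = DMSO wells and 100% = unlabeled Bim-BH3 peptide control; higher means more loss of mP so more displacement of Bim peptide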
# EBV gp42 inh – blocks Epstein-Barr virus glycoprotein 42 binding; Fluorescence polarization binding assay, mP read-out; inhibition, % (tested at 21.74 µM); actives 0.42% (n = 220,000); AID 1085; in the data active means inhibition above about 50%
# Bcl-xL conf – Bcl-xL (human) inhibition, MCL1 counter-screen confirmation; AID 2166; shares compounds with MCL1 BIM primary; actives 54% (n = 1,700); GST-Bcl-xL / FITC-Bim BH3 peptide FP binding; inhibition, % at 10.9 µM;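 active means inhibition above a cutoff equal to the mean inhibition of all tested compounds plus 3 SD, cut at about 30% in these data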;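 further: 0% = DMSO wells and 100% = unlabeled Bim BH3 control peptide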
# MCL1 BIM confirm – MCL1-BIM-BH3 interaction inhibition, confirmation; shares compounds with MCL1 BIM primary; GST-MCL1 / FITC-Bim-BH3 fluorescence polarization; inhibition, % at 10.9 µM; actives 61% (n = 1,700);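 active means inhibition above the average of all tested compounds plus 3 SD, cut at about 40% in these data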;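 further: 0% = DMSO wells and 100% = unlabeled Bim-BH3 control peptide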
# Active calls of the source: *; u = inconclusive; x = no result shown; + = active, no number.
SMILES,GLD-1 TGE inh,MEX-5 binding,Bcl-xL primary,MCL1 BIM primary,EBV gp42 inh,Bcl-xL conf,MCL1 BIM confirm
Cc1ccc(S(=O)(=O)N2CCOCC2)cc1N/N=C(\C#N)c1nc2ccccc2[nH]1,2,0,7,4,-9,x,x
O=C(CN1CCCc2ccccc21)NCc1ccccc1Cl,-64,-1,62*,68*,-19,11,-2
O=C(O)CCCCC1CCSS1 (centres undefined),3,u,21,102*,102*,24,104*
O=C1c2cccc3c([N+](=O)[O-])ccc(c23)C(=O)N1c1ccccn1,20,-8,25,24,16,x,x
CC1(C)C(/C=C/C=C/C=C/C=C2\N(CCCCS(=O)(=O)O)c3ccc4ccccc4c3C2(C)C)=[N+](CCCCS(=O)(=O)[O-])c2ccc3ccccc3c21,0,x,85*,90*,x,68*,74*
O=C(c1cc(-c2ccco2)nn1-c1cccc(Cl)c1)N1CCCCC1,-6,2,3,70*,3,26,65*
CN1/C(=N\O)c2cccc3cccc1c23,15,1,10,15,4,x,x
CCCCC1=CC2=CC(=O)C(C)(OC(=O)c3cccs3)C(=O)C2=CO1 (centres undefined),30,-12,27,39,x,x,x
O=C(CCN1C(=O)/C(=C\c2ccco2)SC1=S)Nc1ccc(C(=O)O)c(O)c1,0,u,31*,64*,x,14,23
CC1C2C(C)N(C)C(=O)N(C)C2N(C)C(=O)N1C (centres undefined),41*,-40*,81*,85*,65*,74*,90*
CCOC(=O)C1Nc2ccc(C(=O)O)cc2C2C=CCC12 (centres undefined),10,-18,37*,89*,x,32*,48*
O=C(c1ccccc1)c1ccc2c(c1)OCCOCCOCCO2,4,-2,0,-4,4,x,x
COc1cccc(NC(=O)CCCn2nc(C)c3c(C)n(-c4ccccc4)nc3c2=O)c1,-4,1,-1,-3,x,x,x
Cc1cc(/C=C\c2ccc3cc(N(C)C)ccc3[n+]2C)c(C)n1-c1ccccc1,139*,x,54*,132*,x,41*,101*
Oc1ccc(/C=N/n2c(COc3ccccc3)n[nH]c2=S)cc1O,-10,-11,11,44*,x,20,31
COc1ccc(NC2=Nc3ccccc3N3C2=Nc2c(c(C)nn2-c2ccc(C)cc2)C3c2cccnc2)cc1 (centres undefined),0,x,0,2,35,x,x
O=c1c2c(ncn2C2CCCC2)n(Cc2ccccc2)c(=O)n1CCOc1ccc(Br)cc1,-3,3,-2,53*,-37,17,18
O=[N+]([O-])c1ccc2nc(-c3ccc(OC(F)F)cc3)cn2c1,14,-3,13,94*,-14,1,3
CC(=O)N1CCN(S(=O)(=O)c2ccc(C)cc2)C1C (centres undefined),-2,0,-1,4,x,x,x
COc1ccc(-c2nn(-c3ccccc3)cc2CNC[C@H]2O[C@@H](n3cnc4c(N)ncnc43)[C@H](O)[C@@H]2O)cc1,-1,x,x,x,x,x,x
CCCSc1ccc([C@H]2N[C@@](C)(C(=O)OC)[C@H]3C(=O)N(CC)C(=O)[C@@H]23)cc1,4,x,x,x,x,x,x
C[C@H](NC(=O)c1nc[nH]c1C(=O)NCC(=O)OCc1ccccc1)c1ccccc1,8,2,5,4,x,x,x
COCCCNC(=O)/C(C#N)=C/c1ccc(OCC(=O)O)c(OC)c1,7,-10,16,57*,10,20,33
Cc1ccc(C(=O)Nc2nnc(CC(=O)N/N=C/c3ccc(O)c(O)c3)s2)cc1,11,-1,28,76*,x,51*,80*
O=C(CCN1C(=O)/C(=C/c2ccco2)SC1=S)Nc1ccc(C(=O)O)c(O)c1,-5,-20,25,65*,x,32*,54*
SMILES,GLD-1 TGE inh,MEX-5 binding,Bcl-xL primary,MCL1 BIM primary,EBV gp42 inh,Bcl-xL conf,MCL1 BIM confirm
O=c1[nH]nc(CNc2ccc(O)cc2)c2ccccc12,89*,-52*,79*,76*,6,51*,41*
Cc1ccc[n+](-c2nc([O-])sc2C=O)c1,156*,x,173*,+,142*,169*,+
Cc1cc(Cl)c2cc3ccccc3cc2n1,11,1,1,-4,-5,x,x
CC1(OC(=O)c2ccc(Cl)nc2)C(=O)C=C2C=C(C3CC3)OC=C2C1=O (centres undefined),76*,-50*,74*,87*,x,83*,122*
CCN1CCN(c2nc3ccccc3nc2C(C#N)S(=O)(=O)c2ccc(C)cc2)CC1 (centres undefined),0,-1,10,7,-21,x,x
CCc1ccc(N2CC(C(=O)N/N=C/c3ccccc3)CC2=O)cc1 (centres undefined),6,-1,6,-1,x,x,x
COc1ccc(CC(=O)Nc2cc(Cl)ccc2C(=O)O)cc1,-3,-2,5,1,1,x,x
Cc1cc(C)n(-c2nc3ccccc3nc2Nc2ccc3[nH]c(=O)[nH]c3c2)n1,65*,-3,79*,54*,-15,43*,36
Cc1ccc(-n2cccn2)c([C@@H]2C[C@H]3CN(C)C(=O)[C@]34CCCN24)c1,-1,3,-2,-3,-4,x,x
COc1ccccc1NC(=O)Cn1c(CCC(=O)O)ccc1-c1ccc(C)cc1,2,3,1,-6,-9,x,x
CCn1c2ccccc2c2cc(NC(=O)c3cc(OC)cc(OC)c3)ccc21,3,3,2,-4,-12,x,x
N#Cc1c(SCC(=O)Nc2nncs2)sc2c(O)cc(=O)[nH]c12,-5,-14,34*,70*,x,25,53*
O=C(c1nc2ccc(Cl)cn2c1CN1CCC[C@H]1CO)N1CCCCCCC1,26,-23,61*,66*,x,55*,69*
Cc1ccccc1N1C(=O)c2cccc3c(N(C)CCO)ccc(c23)C1=O,167*,u,181*,+,126*,121*,157*
Cc1ccc(C)c(S(=O)(=O)Nc2ccc3oc(C)c(C(=O)O)c3c2)c1,1,1,12,42*,x,21,60*
CN(C)C(=O)N1CCN(C(=O)N2CCOCC2)CC1,101*,1,158*,139*,-16,3,7
O=C(Cc1ccc(S(=O)(=O)N2CCOCC2)s1)Nc1nc2c(s1)CCCC2,66*,-2,80*,102*,-11,32*,52*
C=CCn1c(CCNC(=O)c2cccs2)nnc1SCC(=O)c1cccc([N+](=O)[O-])c1,-2,2,-1,8,-19,x,x
O=C1C(Cl)=C(NC2CCCCC2)C(=O)N1Cc1ccccc1,6,1,3,-1,-6,x,x
CNc1ccccc(-c2ccc3cc4c(cc3n2)OCO4)c1=O,14,-13,91*,114*,17,34*,33
